# The supplement of paper PMC12819154, “High-throughput peptide-centric local stability assay extends protein–ligand identification to membrane proteins, tissues and bacteria” (Nature Structural & Molecular Biology, 2025)
# Compound: CN[C@@H]1C[C@H]2O[C@@](C)([C@@H]1OC)n1c3ccccc3c3c4c(c5c6ccccc6n2c5c31)C(=O)NC4 [staurosporine]
# Experiment: log2 fold change of tryptic peptide abundance, ligand vs vehicle (limited proteolysis) (log2 ratio); higher = more trypsin-susceptible (destabilized)
# Details: ligand concentration: 20 uM; sample: mouse liver crude lysate; replicate design: treated separately
# UniProt P56593, sequence (P56593 whole entry): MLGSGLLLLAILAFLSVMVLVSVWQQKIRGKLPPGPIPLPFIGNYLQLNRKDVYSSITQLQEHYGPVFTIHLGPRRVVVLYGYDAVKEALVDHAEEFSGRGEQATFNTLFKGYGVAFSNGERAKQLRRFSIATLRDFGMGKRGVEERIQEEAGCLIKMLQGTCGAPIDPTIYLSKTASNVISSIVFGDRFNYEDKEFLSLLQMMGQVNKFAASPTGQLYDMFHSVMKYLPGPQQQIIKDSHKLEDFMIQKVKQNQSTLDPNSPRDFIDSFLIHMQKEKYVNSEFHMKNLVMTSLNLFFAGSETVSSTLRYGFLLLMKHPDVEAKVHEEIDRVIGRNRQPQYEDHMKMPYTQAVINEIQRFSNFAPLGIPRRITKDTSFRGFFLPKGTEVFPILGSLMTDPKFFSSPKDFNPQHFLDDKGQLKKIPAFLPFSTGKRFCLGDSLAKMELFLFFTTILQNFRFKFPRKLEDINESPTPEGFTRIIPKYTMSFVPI
# UniProt Q8BRK8, sequence (Q8BRK8 whole entry): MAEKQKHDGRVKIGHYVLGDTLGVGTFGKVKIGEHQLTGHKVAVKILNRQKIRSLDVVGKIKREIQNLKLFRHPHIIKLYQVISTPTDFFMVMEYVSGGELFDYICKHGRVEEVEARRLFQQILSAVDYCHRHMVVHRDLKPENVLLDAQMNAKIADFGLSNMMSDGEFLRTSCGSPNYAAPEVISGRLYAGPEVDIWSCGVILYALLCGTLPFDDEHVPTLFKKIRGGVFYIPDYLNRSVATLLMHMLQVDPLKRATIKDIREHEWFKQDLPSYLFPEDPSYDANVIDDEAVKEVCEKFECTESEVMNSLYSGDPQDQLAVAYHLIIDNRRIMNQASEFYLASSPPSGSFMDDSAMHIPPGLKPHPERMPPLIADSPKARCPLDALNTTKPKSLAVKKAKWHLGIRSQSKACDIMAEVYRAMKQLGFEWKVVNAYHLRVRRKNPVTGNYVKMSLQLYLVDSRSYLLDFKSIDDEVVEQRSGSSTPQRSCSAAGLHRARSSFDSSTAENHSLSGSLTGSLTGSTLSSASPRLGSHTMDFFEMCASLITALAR
# UniProt Q91V04, sequence (Q91V04 whole entry): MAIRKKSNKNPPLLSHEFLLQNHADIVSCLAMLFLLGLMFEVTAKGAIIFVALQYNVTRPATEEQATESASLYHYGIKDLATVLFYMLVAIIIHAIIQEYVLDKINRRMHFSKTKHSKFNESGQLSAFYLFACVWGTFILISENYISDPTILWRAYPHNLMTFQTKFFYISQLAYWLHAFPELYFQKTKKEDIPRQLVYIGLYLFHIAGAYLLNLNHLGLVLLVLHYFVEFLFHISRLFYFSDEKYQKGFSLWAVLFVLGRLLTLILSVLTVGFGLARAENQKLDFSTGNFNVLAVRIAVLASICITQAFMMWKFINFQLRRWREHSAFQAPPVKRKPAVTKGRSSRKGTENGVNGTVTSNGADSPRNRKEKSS
# UniProt P47811, sequence (P47811 whole entry): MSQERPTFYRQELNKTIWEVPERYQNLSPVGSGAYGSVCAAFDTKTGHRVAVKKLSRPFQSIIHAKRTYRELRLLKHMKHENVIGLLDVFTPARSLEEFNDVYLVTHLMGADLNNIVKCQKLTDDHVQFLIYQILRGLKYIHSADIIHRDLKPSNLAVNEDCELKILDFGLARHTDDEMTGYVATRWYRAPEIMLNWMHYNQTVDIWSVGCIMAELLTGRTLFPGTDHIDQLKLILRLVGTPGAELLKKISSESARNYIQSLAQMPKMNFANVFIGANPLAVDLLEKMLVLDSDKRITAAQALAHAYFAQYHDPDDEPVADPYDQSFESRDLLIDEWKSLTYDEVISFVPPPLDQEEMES
# UniProt O88455, sequence (O88455 whole entry): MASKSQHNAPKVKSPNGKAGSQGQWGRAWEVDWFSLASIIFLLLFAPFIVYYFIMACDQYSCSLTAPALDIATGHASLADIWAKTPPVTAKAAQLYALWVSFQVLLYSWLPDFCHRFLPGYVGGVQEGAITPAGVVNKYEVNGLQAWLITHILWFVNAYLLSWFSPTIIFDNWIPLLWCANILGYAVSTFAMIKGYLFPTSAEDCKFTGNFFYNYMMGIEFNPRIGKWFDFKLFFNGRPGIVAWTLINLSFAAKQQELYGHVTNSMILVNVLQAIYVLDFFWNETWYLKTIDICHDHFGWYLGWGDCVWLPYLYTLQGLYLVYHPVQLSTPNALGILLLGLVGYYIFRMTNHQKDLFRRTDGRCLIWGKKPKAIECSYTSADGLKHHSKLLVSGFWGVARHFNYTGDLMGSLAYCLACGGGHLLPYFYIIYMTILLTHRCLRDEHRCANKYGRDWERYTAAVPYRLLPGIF
# UniProt Q9EP53, sequence (Q9EP53 whole entry): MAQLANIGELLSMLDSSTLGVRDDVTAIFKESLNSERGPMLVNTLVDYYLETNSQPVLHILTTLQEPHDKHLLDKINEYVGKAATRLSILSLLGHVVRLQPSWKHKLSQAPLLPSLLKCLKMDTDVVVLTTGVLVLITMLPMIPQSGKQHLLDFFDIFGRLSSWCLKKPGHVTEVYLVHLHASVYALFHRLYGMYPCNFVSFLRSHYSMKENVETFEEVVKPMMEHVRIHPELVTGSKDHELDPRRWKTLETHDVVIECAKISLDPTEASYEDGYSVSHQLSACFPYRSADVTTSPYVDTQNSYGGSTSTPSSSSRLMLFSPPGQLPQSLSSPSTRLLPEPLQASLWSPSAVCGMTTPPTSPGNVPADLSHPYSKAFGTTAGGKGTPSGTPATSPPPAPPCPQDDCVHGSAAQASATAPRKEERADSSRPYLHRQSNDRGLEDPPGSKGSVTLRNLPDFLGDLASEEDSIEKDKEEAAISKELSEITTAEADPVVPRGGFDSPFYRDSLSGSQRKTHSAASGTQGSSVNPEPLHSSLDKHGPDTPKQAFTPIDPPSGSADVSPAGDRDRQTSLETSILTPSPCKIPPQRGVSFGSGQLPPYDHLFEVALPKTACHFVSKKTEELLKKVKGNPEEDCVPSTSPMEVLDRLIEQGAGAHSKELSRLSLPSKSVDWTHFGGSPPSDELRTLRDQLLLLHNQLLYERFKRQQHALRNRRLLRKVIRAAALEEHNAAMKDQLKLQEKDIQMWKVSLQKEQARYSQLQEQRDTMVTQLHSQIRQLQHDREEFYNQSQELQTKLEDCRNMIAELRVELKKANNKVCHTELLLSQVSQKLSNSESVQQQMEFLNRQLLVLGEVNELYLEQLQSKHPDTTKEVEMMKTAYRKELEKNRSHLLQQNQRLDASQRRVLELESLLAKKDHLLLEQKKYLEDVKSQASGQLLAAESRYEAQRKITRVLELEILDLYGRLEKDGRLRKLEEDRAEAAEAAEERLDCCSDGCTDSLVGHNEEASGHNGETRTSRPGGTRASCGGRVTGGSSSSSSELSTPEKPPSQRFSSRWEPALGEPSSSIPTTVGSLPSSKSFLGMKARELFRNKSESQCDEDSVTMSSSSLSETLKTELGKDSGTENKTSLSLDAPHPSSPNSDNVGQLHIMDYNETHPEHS
# UniProt Q07417, sequence (Q07417 whole entry): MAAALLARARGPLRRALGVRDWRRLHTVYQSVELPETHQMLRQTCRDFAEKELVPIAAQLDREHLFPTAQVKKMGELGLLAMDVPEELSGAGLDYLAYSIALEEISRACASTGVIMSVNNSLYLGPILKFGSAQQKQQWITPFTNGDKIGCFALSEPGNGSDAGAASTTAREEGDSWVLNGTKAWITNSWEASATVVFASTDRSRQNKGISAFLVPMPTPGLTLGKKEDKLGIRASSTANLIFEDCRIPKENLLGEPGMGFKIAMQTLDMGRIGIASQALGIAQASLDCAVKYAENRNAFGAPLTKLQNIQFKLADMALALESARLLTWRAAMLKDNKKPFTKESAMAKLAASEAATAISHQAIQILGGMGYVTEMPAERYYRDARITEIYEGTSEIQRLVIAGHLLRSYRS
# UniProt Q61578, sequence (Q61578 whole entry): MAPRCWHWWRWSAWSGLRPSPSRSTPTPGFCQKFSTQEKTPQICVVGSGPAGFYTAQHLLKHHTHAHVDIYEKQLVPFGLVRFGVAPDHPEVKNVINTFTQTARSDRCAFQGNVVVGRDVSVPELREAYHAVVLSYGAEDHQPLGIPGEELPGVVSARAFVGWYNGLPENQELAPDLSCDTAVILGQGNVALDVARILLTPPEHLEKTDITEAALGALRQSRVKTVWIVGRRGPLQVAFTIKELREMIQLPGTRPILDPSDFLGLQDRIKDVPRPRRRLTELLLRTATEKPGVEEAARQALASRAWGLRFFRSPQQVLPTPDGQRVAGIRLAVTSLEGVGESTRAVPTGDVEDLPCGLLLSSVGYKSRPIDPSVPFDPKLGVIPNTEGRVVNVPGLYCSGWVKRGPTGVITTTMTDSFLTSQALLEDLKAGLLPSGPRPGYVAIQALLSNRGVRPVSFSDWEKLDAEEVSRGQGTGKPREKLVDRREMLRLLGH
# UniProt P55096, sequence (P55096 whole entry): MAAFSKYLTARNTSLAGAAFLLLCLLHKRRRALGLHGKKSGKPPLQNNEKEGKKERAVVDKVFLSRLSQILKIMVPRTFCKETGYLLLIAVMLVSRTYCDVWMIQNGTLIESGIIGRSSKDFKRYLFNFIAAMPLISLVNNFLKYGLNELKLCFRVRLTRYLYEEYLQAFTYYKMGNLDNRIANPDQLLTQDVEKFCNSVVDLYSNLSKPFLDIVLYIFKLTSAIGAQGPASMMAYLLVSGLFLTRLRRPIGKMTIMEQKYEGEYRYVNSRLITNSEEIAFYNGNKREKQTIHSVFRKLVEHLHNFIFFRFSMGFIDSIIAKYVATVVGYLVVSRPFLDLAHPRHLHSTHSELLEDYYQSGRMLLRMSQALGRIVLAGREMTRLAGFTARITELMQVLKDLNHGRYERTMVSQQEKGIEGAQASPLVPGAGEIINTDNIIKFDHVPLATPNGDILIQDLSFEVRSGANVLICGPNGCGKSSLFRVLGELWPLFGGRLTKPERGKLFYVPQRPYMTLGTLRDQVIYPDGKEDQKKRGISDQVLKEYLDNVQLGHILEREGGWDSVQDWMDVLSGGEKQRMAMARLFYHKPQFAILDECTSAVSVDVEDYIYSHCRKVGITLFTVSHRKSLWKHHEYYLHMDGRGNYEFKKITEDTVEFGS
row,Target,log2 fold change
1,"UniProt O35857 (peptide sequence: NSKGEVYDGDPDKVQR, peptide start residue: 403)",-0.52
2,"UniProt P56593 (peptide sequence: FSNFAPLGIPR, peptide start residue: 360)",-0.352
3,"UniProt P47962 (peptide sequence: GAVDGGLSIPHSTK, peptide start residue: 165)",0.536
4,"UniProt Q9R117 (peptide sequence: NVLLDNDR, peptide start residue: 1025)",-1.42
5,"UniProt P37172 (peptide sequence: GSWQGENVAVK, peptide start residue: 225)",-2.41
6,"UniProt P33622 (peptide sequence: GWMDNHFR, peptide start residue: 61)",0.483
7,"UniProt Q8CIE6 (peptide sequence: VTTVTEIGKDVIGLR, peptide start residue: 1203)",-0.699
8,"UniProt P28652 (peptide sequence: NLINQMLTINPAKR, peptide start residue: 247)",-2.11
9,"UniProt P34914 (peptide sequence: NWKWSCK, peptide start residue: 471)",0.437
10,"UniProt Q9JM62 (peptide sequence: NVATEALGALEAR, peptide start residue: 16)",0.439
11,"UniProt Q3UYH7 (peptide sequence: SLLEGLLQR, peptide start residue: 423)",-0.733
12,"UniProt Q99N91 (peptide sequence: GNEYQPSNIK, peptide start residue: 50)",0.323
13,"UniProt O08605 (peptide sequence: GLPTPQVLQR, peptide start residue: 341)",1.06
14,"UniProt P10649 (peptide sequence: YIATPIFSK, peptide start residue: 203)",0.584
15,"UniProt Q07417 (peptide sequence: GISAFLVPMPTPGLTLGKKEDK, peptide start residue: 209)",0.268
16,"UniProt O88455 (peptide sequence: LLVSGFWGVAR, peptide start residue: 390)",0.757
17,"UniProt Q8BRK8 (peptide sequence: DLKPENVLLDAQMNAK, peptide start residue: 139)",-3.83
18,"UniProt O88351 (peptide sequence: DLKPENIVLQQGEKR, peptide start residue: 145)",-0.744
19,"UniProt Q61578 (peptide sequence: NVINTFTQTAR, peptide start residue: 94)",0.834

row,Target,log2 fold change
1,"UniProt Q9WU79 (peptide sequence: ASGGASDGGFSAIK, peptide start residue: 220)",0.201
2,"UniProt P55096 (peptide sequence: EKQTIHSVFRK, peptide start residue: 288)",0.493
3,"UniProt Q99KH8 (peptide sequence: GEPPHSELHPMK, peptide start residue: 215)",-1.74
4,"UniProt Q91XF0 (peptide sequence: SSQIGAVVSR, peptide start residue: 164)",1.44
5,"UniProt Q8R1Z9 (peptide sequence: LSCNHVFHEFCIR, peptide start residue: 249)",1.08
6,"UniProt Q99J56 (peptide sequence: GGVSGFGVPPASMR, peptide start residue: 215)",0.327
7,"UniProt P26149 (peptide sequence: YIPPFNR, peptide start residue: 311)",0.476
8,"UniProt E9Q3L2 (peptide sequence: ACLSALSEVK, peptide start residue: 1763)",-0.812
9,"UniProt Q8VDU5 (peptide sequence: IAGLYDLDKTLGR, peptide start residue: 12)",-1.42
10,"UniProt Q99KG5 (peptide sequence: VLYYMEK, peptide start residue: 347)",-0.236
11,"UniProt Q91V04 (peptide sequence: EHSAFQAPPVKR, peptide start residue: 325)",3.7
12,"UniProt Q99LC5 (peptide sequence: TIYAGNALCTVK, peptide start residue: 147)",0.35
13,"UniProt Q3TWW8 (peptide sequence: CSWQDLKDFMR, peptide start residue: 121)",1.07
14,"UniProt Q6PDI5 (peptide sequence: NLTSNMWR, peptide start residue: 1165)",0.284
15,"UniProt Q9ET43 (peptide sequence: SRLSAIEIDIPVVSHST, peptide start residue: 228)",-0.532
16,"UniProt P47811 (peptide sequence: NYIQSLAQMPK, peptide start residue: 257)",0.32
17,"UniProt Q8VCR2 (peptide sequence: ALLPSMLR, peptide start residue: 154)",-0.279
18,"UniProt Q9EP53 (peptide sequence: SHLLQQNQR, peptide start residue: 890)",-0.636
19,"UniProt P43883 (peptide sequence: DQYPYLR, peptide start residue: 38)",0.671
